Columns and labels:
Test in all cases: log2 ratio of Biotin-Ahx-Ub-VS probe labelling (fragment/DMSO); higher = less target engagement (more negative = stronger competition), active = hit call of the paper (q ≤ 0.05, log2 ratio ≤ -1)
Settings in all cases: compound concentration: 200 uM; treatment time: 3 h
USP42 = target: T1, USP42 (UniProt Q9H9J4)
T1 sequence (whole entry): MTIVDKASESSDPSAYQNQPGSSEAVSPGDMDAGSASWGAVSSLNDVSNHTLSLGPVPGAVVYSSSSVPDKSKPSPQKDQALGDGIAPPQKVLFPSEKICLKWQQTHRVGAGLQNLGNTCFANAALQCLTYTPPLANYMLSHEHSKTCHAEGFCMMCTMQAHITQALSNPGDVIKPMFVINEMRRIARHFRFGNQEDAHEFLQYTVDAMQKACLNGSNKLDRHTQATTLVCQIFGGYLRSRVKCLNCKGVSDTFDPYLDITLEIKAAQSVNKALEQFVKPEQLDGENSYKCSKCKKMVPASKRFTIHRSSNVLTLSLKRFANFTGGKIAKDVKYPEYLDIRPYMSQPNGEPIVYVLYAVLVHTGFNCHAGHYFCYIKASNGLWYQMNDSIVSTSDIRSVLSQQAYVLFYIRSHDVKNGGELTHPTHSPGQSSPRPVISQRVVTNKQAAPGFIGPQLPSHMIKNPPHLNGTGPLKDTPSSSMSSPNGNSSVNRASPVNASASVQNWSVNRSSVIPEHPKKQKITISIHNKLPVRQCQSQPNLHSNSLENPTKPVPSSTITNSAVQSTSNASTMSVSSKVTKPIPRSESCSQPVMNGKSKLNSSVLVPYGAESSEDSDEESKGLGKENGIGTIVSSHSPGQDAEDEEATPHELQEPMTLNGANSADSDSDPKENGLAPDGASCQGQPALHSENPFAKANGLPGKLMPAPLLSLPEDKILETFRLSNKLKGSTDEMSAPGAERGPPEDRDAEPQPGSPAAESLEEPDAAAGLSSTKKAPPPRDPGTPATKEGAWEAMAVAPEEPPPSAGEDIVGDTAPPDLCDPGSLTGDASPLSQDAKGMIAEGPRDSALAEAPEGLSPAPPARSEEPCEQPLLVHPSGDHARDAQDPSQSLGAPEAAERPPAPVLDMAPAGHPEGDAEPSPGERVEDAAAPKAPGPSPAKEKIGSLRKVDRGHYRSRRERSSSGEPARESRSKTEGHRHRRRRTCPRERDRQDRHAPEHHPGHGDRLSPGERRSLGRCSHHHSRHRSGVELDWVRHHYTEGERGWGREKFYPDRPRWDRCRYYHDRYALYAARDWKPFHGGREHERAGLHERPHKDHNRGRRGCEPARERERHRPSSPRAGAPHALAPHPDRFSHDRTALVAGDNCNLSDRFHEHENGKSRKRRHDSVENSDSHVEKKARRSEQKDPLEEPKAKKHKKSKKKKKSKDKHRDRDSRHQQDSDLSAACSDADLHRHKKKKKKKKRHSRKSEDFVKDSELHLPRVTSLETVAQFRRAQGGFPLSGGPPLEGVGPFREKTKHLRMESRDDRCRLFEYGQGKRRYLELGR
In short: (§1)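 HEK293T lysate (495 µg per sample, in Tris/CHAPS/IGEPAL buffer with protease inhibitors) was exposed in triplicate for 3 h to fragment at 200 µM or to vehicle, then to Biotin-Ahx-Ub-VS at 0.5 µM final for 1 h. Labelled DUBs were enriched on NeutrAvidin, digested with LysC and trypsin, and analysed by diaPASEF LC-MS/MS. Spectronaut label-free quantities were normalised to the global median, and values are average log2 ratios of fragment over vehicle from an unpaired t-test. Only proteins with ≥2 unique peptides were used.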

USP46 = USP46 (UniProt P62068)
Chain of USP46 (P62068 whole entry): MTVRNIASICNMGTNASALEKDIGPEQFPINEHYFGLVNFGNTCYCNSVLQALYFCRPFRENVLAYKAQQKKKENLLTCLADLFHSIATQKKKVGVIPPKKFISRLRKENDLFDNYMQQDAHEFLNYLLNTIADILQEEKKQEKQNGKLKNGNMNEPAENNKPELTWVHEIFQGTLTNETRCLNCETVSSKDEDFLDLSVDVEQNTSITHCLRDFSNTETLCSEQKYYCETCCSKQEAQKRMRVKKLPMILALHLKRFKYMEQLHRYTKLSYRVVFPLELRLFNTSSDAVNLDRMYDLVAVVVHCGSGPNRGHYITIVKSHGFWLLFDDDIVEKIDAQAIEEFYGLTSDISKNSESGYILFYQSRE
In short: as §1

USP47 = target: T2, USP47 (UniProt Q96K76)
T2 sequence (whole entry): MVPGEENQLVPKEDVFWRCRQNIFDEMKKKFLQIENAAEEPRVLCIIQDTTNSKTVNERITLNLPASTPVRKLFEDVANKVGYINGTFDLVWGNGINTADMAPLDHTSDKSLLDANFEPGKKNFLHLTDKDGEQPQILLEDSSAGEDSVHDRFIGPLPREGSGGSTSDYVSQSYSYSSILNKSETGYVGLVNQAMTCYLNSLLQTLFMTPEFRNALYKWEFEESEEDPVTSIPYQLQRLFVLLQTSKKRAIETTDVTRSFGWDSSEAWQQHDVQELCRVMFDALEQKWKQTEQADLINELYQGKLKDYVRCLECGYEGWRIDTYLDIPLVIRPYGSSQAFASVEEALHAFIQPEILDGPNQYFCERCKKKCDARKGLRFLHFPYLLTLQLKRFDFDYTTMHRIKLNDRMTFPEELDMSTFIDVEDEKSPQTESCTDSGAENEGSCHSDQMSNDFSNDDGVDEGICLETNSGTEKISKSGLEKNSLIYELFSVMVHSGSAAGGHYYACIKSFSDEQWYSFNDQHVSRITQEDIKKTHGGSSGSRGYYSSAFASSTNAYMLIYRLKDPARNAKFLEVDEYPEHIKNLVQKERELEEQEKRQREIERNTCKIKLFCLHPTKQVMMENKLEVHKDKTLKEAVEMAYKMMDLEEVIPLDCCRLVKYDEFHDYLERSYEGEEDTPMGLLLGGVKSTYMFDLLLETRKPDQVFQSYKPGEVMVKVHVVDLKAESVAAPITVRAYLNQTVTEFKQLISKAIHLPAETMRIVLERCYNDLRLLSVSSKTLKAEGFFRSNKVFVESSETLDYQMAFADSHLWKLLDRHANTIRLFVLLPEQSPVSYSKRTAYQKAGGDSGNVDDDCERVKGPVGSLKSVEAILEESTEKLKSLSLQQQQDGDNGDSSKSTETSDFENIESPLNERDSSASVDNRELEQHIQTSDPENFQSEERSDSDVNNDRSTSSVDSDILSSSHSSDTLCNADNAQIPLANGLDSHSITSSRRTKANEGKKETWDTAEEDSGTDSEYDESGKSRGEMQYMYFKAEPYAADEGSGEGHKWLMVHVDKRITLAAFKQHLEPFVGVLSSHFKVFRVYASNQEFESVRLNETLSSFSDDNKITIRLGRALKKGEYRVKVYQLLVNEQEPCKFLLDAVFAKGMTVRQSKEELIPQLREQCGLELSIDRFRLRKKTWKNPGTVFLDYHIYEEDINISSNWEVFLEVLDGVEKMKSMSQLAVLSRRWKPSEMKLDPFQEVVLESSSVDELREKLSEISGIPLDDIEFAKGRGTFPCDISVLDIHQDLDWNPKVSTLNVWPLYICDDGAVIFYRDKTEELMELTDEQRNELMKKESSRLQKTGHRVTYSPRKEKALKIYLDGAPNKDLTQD
In short: as §1

USP48 = target: T3, USP48 (UniProt Q86UV5)
T3 sequence (whole entry): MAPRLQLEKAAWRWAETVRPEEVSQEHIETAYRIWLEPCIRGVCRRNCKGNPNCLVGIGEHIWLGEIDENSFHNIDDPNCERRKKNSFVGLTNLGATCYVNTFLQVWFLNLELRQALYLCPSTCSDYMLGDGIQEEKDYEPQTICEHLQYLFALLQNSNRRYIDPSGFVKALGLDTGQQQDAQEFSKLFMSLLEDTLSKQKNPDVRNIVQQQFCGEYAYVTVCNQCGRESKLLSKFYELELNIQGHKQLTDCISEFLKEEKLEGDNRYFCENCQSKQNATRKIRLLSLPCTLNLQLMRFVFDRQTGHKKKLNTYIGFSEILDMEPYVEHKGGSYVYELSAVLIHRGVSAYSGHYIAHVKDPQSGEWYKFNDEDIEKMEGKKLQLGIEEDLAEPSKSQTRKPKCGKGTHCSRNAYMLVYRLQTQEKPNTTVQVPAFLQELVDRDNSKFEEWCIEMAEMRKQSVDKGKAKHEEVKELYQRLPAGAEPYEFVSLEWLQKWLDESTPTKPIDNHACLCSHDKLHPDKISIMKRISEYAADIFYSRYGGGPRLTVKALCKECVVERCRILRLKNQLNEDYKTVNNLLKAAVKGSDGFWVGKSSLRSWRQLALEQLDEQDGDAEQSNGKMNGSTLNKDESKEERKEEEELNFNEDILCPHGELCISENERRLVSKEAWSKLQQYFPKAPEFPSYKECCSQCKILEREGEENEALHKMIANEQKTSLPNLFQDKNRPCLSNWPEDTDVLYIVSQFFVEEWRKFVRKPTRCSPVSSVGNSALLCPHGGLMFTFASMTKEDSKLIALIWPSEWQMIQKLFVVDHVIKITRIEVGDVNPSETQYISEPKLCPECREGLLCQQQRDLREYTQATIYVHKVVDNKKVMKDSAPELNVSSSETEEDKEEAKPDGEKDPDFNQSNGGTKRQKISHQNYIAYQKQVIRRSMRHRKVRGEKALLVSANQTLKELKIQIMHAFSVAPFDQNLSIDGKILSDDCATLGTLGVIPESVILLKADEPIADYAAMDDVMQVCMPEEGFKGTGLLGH
In short: as §1

USP5 = target: T4, USP5 (UniProt P45974)
T4 sequence (whole entry): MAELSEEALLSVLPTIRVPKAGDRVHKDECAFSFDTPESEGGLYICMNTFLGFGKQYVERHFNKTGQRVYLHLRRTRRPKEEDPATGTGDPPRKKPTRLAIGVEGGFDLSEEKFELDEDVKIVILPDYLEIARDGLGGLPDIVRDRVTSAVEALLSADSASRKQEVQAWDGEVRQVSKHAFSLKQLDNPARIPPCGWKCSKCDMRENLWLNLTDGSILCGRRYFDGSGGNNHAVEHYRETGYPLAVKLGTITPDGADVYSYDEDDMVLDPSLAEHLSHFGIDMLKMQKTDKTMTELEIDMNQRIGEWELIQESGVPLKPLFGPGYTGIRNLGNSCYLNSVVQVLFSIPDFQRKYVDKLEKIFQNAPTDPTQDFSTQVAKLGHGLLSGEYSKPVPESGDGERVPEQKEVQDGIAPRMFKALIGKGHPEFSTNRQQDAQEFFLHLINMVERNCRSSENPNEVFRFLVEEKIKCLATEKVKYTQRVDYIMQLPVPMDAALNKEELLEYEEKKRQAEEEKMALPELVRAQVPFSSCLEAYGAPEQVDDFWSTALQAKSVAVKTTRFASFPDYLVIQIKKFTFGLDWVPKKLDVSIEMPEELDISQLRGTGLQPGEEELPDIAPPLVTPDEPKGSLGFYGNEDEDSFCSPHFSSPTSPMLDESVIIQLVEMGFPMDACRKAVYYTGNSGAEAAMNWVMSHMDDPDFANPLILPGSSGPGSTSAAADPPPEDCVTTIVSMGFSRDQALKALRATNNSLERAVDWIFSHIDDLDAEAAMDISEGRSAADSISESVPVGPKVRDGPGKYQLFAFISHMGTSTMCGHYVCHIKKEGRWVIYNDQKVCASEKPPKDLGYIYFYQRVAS
In short: as §1

USP54 = USP54 (UniProt Q70EL1)
Chain of USP54 (Q70EL1 whole entry): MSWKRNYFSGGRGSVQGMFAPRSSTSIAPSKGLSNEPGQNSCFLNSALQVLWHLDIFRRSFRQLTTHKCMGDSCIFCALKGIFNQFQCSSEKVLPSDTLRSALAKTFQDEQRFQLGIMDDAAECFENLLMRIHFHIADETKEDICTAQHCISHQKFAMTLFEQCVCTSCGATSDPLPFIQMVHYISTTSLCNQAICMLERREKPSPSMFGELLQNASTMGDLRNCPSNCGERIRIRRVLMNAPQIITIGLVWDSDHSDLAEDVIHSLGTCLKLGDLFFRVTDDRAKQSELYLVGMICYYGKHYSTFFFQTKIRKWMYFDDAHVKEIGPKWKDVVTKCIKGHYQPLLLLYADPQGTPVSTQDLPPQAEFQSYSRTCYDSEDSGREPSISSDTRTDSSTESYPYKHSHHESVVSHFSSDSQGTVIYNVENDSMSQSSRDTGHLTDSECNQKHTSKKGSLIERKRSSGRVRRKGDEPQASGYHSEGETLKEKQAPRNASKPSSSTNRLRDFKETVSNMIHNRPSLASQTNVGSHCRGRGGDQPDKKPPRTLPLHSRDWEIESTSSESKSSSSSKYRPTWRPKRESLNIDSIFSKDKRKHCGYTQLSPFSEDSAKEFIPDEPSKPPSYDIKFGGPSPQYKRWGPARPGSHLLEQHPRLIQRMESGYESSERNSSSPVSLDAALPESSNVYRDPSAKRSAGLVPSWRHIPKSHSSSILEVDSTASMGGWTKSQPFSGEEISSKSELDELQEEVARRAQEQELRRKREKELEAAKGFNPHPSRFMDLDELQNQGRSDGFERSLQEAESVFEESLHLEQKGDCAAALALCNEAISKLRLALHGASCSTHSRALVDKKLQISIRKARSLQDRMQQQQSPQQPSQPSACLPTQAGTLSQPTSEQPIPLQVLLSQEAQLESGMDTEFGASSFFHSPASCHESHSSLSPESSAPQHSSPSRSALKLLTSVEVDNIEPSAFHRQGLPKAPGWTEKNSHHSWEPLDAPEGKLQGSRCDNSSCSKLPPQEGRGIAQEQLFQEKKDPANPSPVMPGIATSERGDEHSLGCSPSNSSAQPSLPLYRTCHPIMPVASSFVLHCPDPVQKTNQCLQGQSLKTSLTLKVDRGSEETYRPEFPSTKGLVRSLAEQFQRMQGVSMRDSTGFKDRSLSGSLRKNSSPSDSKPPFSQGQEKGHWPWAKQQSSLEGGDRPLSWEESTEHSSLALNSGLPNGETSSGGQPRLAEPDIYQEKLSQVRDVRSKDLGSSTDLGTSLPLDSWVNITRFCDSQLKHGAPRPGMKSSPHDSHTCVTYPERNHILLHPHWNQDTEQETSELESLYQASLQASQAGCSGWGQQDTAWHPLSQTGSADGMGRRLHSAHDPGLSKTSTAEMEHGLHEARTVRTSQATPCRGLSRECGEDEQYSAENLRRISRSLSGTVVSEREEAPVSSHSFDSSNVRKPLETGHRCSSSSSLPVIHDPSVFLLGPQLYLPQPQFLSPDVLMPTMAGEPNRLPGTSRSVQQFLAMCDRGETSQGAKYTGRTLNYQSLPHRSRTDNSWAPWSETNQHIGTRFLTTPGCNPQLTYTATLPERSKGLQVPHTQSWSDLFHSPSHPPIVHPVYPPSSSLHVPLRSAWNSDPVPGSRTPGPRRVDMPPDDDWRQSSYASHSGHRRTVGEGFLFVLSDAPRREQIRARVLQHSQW
In short: as §1

USP7 = USP7 (UniProt Q93009)
Chain of USP7 (Q93009 whole entry, looked up): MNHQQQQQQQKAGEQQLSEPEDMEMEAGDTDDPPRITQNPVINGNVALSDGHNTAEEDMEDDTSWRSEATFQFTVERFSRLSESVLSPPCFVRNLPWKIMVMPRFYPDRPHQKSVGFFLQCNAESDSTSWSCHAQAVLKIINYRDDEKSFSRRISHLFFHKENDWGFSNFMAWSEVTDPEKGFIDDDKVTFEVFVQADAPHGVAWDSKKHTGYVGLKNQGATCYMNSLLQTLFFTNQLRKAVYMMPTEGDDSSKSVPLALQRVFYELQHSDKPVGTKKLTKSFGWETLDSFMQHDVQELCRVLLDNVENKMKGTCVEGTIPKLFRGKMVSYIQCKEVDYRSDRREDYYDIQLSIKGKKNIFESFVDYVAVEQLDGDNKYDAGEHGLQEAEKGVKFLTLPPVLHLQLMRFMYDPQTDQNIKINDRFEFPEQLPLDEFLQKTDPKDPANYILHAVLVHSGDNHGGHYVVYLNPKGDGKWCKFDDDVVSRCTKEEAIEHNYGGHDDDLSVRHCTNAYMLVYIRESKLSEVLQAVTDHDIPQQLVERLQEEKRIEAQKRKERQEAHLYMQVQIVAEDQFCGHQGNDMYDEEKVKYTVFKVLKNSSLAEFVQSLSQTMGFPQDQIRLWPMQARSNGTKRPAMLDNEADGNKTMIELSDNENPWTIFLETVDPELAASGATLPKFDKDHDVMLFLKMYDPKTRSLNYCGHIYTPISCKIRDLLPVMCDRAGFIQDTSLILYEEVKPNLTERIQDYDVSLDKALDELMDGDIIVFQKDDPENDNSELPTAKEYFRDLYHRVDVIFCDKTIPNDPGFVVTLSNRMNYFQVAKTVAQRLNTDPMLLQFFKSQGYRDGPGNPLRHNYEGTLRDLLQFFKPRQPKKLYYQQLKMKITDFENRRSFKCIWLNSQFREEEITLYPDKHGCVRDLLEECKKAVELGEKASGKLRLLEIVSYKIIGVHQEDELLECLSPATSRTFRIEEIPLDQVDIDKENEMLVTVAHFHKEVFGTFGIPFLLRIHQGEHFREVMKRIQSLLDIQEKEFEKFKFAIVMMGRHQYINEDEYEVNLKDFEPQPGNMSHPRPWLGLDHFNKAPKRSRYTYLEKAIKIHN
In short: as §1

USP8 = target: T5, USP8 (UniProt P40818)
T5 sequence (whole entry): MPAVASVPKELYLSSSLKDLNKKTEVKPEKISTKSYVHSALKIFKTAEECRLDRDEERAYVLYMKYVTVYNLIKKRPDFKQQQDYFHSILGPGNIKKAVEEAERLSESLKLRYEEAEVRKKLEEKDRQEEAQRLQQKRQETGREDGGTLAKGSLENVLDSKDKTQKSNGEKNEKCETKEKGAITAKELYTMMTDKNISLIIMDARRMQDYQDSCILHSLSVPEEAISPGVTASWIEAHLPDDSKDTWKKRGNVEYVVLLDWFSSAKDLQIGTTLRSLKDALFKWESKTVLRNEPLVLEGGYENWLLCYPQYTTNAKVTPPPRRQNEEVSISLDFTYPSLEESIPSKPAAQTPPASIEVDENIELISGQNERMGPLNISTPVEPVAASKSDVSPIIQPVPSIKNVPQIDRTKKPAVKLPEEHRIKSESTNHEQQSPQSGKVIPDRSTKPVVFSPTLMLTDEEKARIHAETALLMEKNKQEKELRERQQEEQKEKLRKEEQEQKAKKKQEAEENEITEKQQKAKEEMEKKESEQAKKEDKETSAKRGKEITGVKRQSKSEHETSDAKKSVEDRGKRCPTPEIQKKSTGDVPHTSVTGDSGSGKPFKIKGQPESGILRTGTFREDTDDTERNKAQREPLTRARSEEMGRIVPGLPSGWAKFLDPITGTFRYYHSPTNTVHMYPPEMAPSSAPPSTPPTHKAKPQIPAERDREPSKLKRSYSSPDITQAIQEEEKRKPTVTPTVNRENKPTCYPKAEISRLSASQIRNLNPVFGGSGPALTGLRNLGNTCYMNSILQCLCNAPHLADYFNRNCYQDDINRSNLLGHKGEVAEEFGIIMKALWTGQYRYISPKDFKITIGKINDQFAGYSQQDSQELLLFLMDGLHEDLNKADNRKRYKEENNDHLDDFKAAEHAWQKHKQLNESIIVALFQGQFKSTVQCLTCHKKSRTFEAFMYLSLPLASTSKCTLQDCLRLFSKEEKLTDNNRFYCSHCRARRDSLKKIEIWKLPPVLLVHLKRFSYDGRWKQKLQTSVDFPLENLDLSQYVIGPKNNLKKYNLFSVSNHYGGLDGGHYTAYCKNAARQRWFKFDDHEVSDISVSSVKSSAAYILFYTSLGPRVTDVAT
In short: as §1

Measured: log2 ratio of Biotin-Ahx-Ub-VS probe labelling

O=C(CCl)NCc1ccc(N2CCOCC2)nc1
inactive: USP42 -0.0847 | USP46 0.0882 | USP47 -0.466 | USP48 -0.188 | USP5 -0.217 | USP54 0.658 | USP7 -0.147 | USP8 -0.289

Source: the supplement of paper PMC11732987, “Enantioselective OTUD7B fragment discovery through chemoproteomics screening and high-throughput optimisation” (Communications Chemistry, 2025)
